Assay results from PubChem BioAssay (NCI).
This is part of a sample that, as a whole, favours compounds with a hit. Of some 83,000 tested, about 20% had one in any assay.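 96-well plates, one dose, 48 hours. Percent growth reported; active if below 10.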 Active and inactive are the calls of the source.

How the values were obtained:
Assay in all cases: NCI-60 one-dose screen, 48 h (100 = growth as untreated, 0 = no growth, -100 = all killed)
Settings in all cases: 10 µM unless noted
SR leukemia = tested on: SR leukemia
RPMI-8226 leukemia = tested on: RPMI-8226 leukemia
OVCAR-8 ovarian = tested on: OVCAR-8 ovarian
OVCAR-5 ovarian = tested on: OVCAR-5 ovarian
OVCAR-4 ovarian = tested on: OVCAR-4 ovarian
SK-OV-3 ovarian = tested on: SK-OV-3 ovarian
IGROV1 ovarian = tested on: IGROV1 ovarian
OVCAR-3 ovarian = tested on: OVCAR-3 ovarian
HS 578T breast = tested on: HS 578T breast
NCI/ADR-RES ovarian = tested on: NCI/ADR-RES ovarian
T-47D breast = tested on: T-47D breast
BT-549 breast = tested on: BT-549 breast
MDA-MB-435 melanoma = tested on: MDA-MB-435 melanoma
SW-620 colon = tested on: SW-620 colon
MCF7 breast = tested on: MCF7 breast
HCC-2998 colon = tested on: HCC-2998 colon
KM12 colon = tested on: KM12 colon
HCT-116 colon = tested on: HCT-116 colon

Measured: growth

Cc1cc(N/N=C/c2nc(-c3ccc(Cl)cc3)oc2C)c2cc(Br)ccc2n1
inactive: OVCAR-5 ovarian 96.1% | SK-OV-3 ovarian 104% | IGROV1 ovarian 63.3% | HS 578T breast 78.6% | NCI/ADR-RES ovarian 14.7% | T-47D breast 74.5% | BT-549 breast 94% | HCC-2998 colon 89.9% | KM12 colon 55.3%
active: SR leukemia 4.22% | RPMI-8226 leukemia -15% | OVCAR-8 ovarian 8.16% | OVCAR-4 ovarian -83% | OVCAR-3 ovarian -21.2% | MDA-MB-435 melanoma -38.8% | SW-620 colon -65.4% | MCF7 breast -77.8%

Cc1cc2cc3cc(C)c(N(C)C)cc3[n+](C)c2cc1N(C)C
active: RPMI-8226 leukemia 4.78% | IGROV1 ovarian -3.39% | OVCAR-3 ovarian -7.45% | BT-549 breast -28.7% | KM12 colon 3.5%
inactive: SR leukemia 76.9% | OVCAR-8 ovarian 23.4% | OVCAR-5 ovarian 63.4% | OVCAR-4 ovarian 38.5% | SK-OV-3 ovarian 20.2% | HS 578T breast 33.1% | NCI/ADR-RES ovarian 78.4% | T-47D breast 16.4% | MDA-MB-435 melanoma 35.3% | SW-620 colon 14.6% | MCF7 breast 14% | HCC-2998 colon 25.6%

Cn1c(=O)c2[nH]c(C(O)C(O)C(O)C(O)CO)nc2n(C)c1=O (centres undefined)
inactive: SR leukemia 105% | RPMI-8226 leukemia 110% | OVCAR-8 ovarian 108% | OVCAR-5 ovarian 101% | OVCAR-4 ovarian 116% | SK-OV-3 ovarian 99.8% | IGROV1 ovarian 106% | OVCAR-3 ovarian 109% | HS 578T breast 107% | NCI/ADR-RES ovarian 100% | T-47D breast 90.8% | BT-549 breast 108% | MDA-MB-435 melanoma 108% | SW-620 colon 102% | MCF7 breast 97.9% | HCT-116 colon 106% | KM12 colon 101%

C=C(C[n+]1ccccc1)[C@@H]1CC[C@]2(C(=O)OC)CC[C@]3(C)[C@H](CC[C@@H]4[C@@]5(C)CC[C@H](O)C(C)(C)[C@@H]5CC[C@]43C)[C@@H]12
inactive: SR leukemia 108% | RPMI-8226 leukemia 91.1% | OVCAR-8 ovarian 102% | OVCAR-5 ovarian 102% | OVCAR-4 ovarian 99.7% | SK-OV-3 ovarian 95% | IGROV1 ovarian 98% | OVCAR-3 ovarian 108% | HS 578T breast 101% | NCI/ADR-RES ovarian 103% | T-47D breast 82.5% | BT-549 breast 99% | MDA-MB-435 melanoma 91.8% | SW-620 colon 91.6% | MCF7 breast 97.7% | HCC-2998 colon 104% | KM12 colon 103%

CCN(CC)CCCC(C)NCCCNc1cccc2cccnc12 (centres undefined)
inactive: SR leukemia 91% | RPMI-8226 leukemia 96.9% | OVCAR-8 ovarian 91.9% | OVCAR-5 ovarian 125% | OVCAR-4 ovarian 83.2% | SK-OV-3 ovarian 89.2% | IGROV1 ovarian 99.7% | OVCAR-3 ovarian 89.8% | HS 578T breast 105% | NCI/ADR-RES ovarian 92.3% | T-47D breast 89.5% | BT-549 breast 102% | MDA-MB-435 melanoma 106% | SW-620 colon 96.5% | MCF7 breast 95.9% | HCT-116 colon 95.4% | KM12 colon 102%

Cc1cc(=O)oc2cc(Oc3nc(-c4cccs4)cn4c(-c5cccs5)cnc34)ccc12
inactive: SR leukemia 45.6% | RPMI-8226 leukemia 70.3% | OVCAR-8 ovarian 52.5% | OVCAR-5 ovarian 93.8% | OVCAR-4 ovarian 54.1% | SK-OV-3 ovarian 90.6% | IGROV1 ovarian 79.2% | OVCAR-3 ovarian 68% | HS 578T breast 67.6% | NCI/ADR-RES ovarian 53.4% | T-47D breast 54.7% | BT-549 breast 25% | MDA-MB-435 melanoma 61.3% | SW-620 colon 56.7% | MCF7 breast 59.9% | HCT-116 colon 58.7% | KM12 colon 59.6%

CN1CCN(Cc2ccc(NC(=O)c3[nH]ncc3Nc3ccnc4ccsc34)cc2)CC1
inactive: RPMI-8226 leukemia 19.2% | OVCAR-8 ovarian 21.5% | OVCAR-5 ovarian 18.1% | OVCAR-4 ovarian 12.5% | SK-OV-3 ovarian 34.7% | IGROV1 ovarian 24.2% | OVCAR-3 ovarian 22.6% | HS 578T breast 54.6% | NCI/ADR-RES ovarian 93.5% | T-47D breast 65.8% | BT-549 breast 63.1% | MDA-MB-435 melanoma 61.7% | SW-620 colon 20.6% | MCF7 breast 12.9% | HCC-2998 colon 33% | KM12 colon 12.3%
active: SR leukemia -12.5%

COc1cc(-c2c3sc(=O)[nH]c3nc3c2c(=O)[nH]n3C(C)C)cc2c1OCO2
inactive: SR leukemia 81.5% | RPMI-8226 leukemia 124% | OVCAR-8 ovarian 108% | OVCAR-5 ovarian 96.6% | OVCAR-4 ovarian 86% | SK-OV-3 ovarian 114% | IGROV1 ovarian 101% | OVCAR-3 ovarian 114% | HS 578T breast 105% | NCI/ADR-RES ovarian 102% | T-47D breast 105% | BT-549 breast 105% | MDA-MB-435 melanoma 104% | SW-620 colon 104% | MCF7 breast 91.7% | HCT-116 colon 106% | KM12 colon 101%

CC1CN(C(C)C)C(=S)N(c2ccccc2)C1=O (centres undefined)
inactive: SR leukemia 108% | RPMI-8226 leukemia 120% | OVCAR-8 ovarian 97.6% | OVCAR-5 ovarian 90.7% | OVCAR-4 ovarian 112% | SK-OV-3 ovarian 106% | IGROV1 ovarian 81.5% | OVCAR-3 ovarian 99.4% | HS 578T breast 98% | NCI/ADR-RES ovarian 92.7% | T-47D breast 166% | BT-549 breast 101% | MDA-MB-435 melanoma 96.3% | SW-620 colon 108% | MCF7 breast 96.7% | HCT-116 colon 89.4% | KM12 colon 109%

O=C(CCCCN1CCOCC1)Nc1ccc(Cn2nnc3c2C(=O)c2nnn(Cc4ccc(NC(=O)CCCCN5CCOCC5)cc4)c2C3=O)cc1
active: SR leukemia -22.2% | RPMI-8226 leukemia -18% | OVCAR-8 ovarian -36.2% | OVCAR-5 ovarian -23% | OVCAR-4 ovarian -73.9% | SK-OV-3 ovarian -68.2% | IGROV1 ovarian -68.3% | OVCAR-3 ovarian -58.2% | T-47D breast -50.5% | BT-549 breast -94.7% | MDA-MB-435 melanoma -77% | SW-620 colon -50.1% | MCF7 breast -51.7% | HCT-116 colon -91% | KM12 colon -36.2%
inactive: HS 578T breast 12.5% | NCI/ADR-RES ovarian 11%

Cc1ccc(Nc2c(C(N)=O)cnc3ccc(-c4csc(N)n4)cc23)cc1
inactive: SR leukemia 94.8% | RPMI-8226 leukemia 100% | OVCAR-8 ovarian 101% | OVCAR-5 ovarian 99.6% | OVCAR-4 ovarian 87% | SK-OV-3 ovarian 108% | IGROV1 ovarian 89.3% | OVCAR-3 ovarian 108% | HS 578T breast 92.9% | NCI/ADR-RES ovarian 96.4% | T-47D breast 96.7% | BT-549 breast 96.4% | MDA-MB-435 melanoma 102% | SW-620 colon 97% | MCF7 breast 92.4% | HCT-116 colon 93.5% | KM12 colon 95.6%

CS(CCCCN=C=S)=NC(=O)c1c(F)c(F)c(F)c(F)c1F (centres undefined)
inactive: RPMI-8226 leukemia 10.3% | OVCAR-8 ovarian 91.9% | OVCAR-5 ovarian 109% | OVCAR-4 ovarian 74.4% | SK-OV-3 ovarian 91.7% | IGROV1 ovarian 76.8% | OVCAR-3 ovarian 57.3% | HS 578T breast 90.8% | NCI/ADR-RES ovarian 97.3% | T-47D breast 19.1% | BT-549 breast 95.7% | MDA-MB-435 melanoma 70.8% | SW-620 colon 52.6% | MCF7 breast 22.8% | HCC-2998 colon 104% | KM12 colon 55.8%
active: SR leukemia 2.68%

CC/C(=C(\c1ccc(O)cc1)c1ccc(OCCN(C)CCN(C)C(=O)CCCCC(=O)c2c(C)[nH]c(/C=C3\N=C(c4ccc[nH]4)C=C3OC)c2C)cc1)c1ccccc1
active: SR leukemia 9.77%
inactive: RPMI-8226 leukemia 63.1% | OVCAR-8 ovarian 85.4% | OVCAR-5 ovarian 108% | OVCAR-4 ovarian 77.7% | SK-OV-3 ovarian 123% | IGROV1 ovarian 89.5% | OVCAR-3 ovarian 89.4% | HS 578T breast 97.8% | NCI/ADR-RES ovarian 97.4% | T-47D breast 62.4% | BT-549 breast 91.5% | SW-620 colon 88% | MCF7 breast 41.3% | HCT-116 colon 56.3% | HCC-2998 colon 97% | KM12 colon 68.6%

O=C1Nc2c(ccc(Cl)c2Cl)/C1=C/c1cc(Br)c(O)c(Br)c1
inactive: SR leukemia 39.3% | RPMI-8226 leukemia 14.8% | OVCAR-8 ovarian 51.4% | OVCAR-5 ovarian 87.1% | OVCAR-4 ovarian 64.9% | SK-OV-3 ovarian 63% | IGROV1 ovarian 47% | OVCAR-3 ovarian 27.3% | HS 578T breast 43.5% | NCI/ADR-RES ovarian 32.4% | T-47D breast 54.8% | BT-549 breast 29.2% | SW-620 colon 36.1% | MCF7 breast 52.8% | HCT-116 colon 58.4% | HCC-2998 colon 68.7% | KM12 colon 32.5%

C=C1C(=O)O[C@H]2[C@H]1CC/C(Cn1cc(Cn3ccc4cc(Cl)ccc43)nn1)=C\CC[C@@]1(C)O[C@@H]21
active: SR leukemia -27% | RPMI-8226 leukemia -42.3% | OVCAR-8 ovarian -38.8% | IGROV1 ovarian 2.27% | OVCAR-3 ovarian -91.2% | T-47D breast -47.6% | SW-620 colon -75.7% | MCF7 breast -77.5% | HCT-116 colon -91.5%
inactive: OVCAR-5 ovarian 69.5% | OVCAR-4 ovarian 14.3% | SK-OV-3 ovarian 85.9% | HS 578T breast 52.1% | NCI/ADR-RES ovarian 50.6% | BT-549 breast 22.8% | HCC-2998 colon 39.1% | KM12 colon 52%

COc1cc(C2CC(=O)c3c(C)nn(-c4nc5ccccc5[nH]4)c3C2)cc(OC)c1OC (centres undefined)
active: OVCAR-4 ovarian -35.4%
inactive: SR leukemia 87.7% | RPMI-8226 leukemia 92.1% | OVCAR-8 ovarian 25.7% | OVCAR-5 ovarian 90.4% | SK-OV-3 ovarian 17.9% | OVCAR-3 ovarian 67.2% | HS 578T breast 43.1% | NCI/ADR-RES ovarian 64.9% | T-47D breast 60% | BT-549 breast 77.7% | MDA-MB-435 melanoma 99.8% | SW-620 colon 99.6% | MCF7 breast 76.4% | HCT-116 colon 68.7% | HCC-2998 colon 82.4% | KM12 colon 102%

CCCCN(CCCC)CCC(C)(O)c1cc2ccccc2c2ccccc12 (centres undefined)
inactive: SR leukemia 39.7% | RPMI-8226 leukemia 67.3% | OVCAR-8 ovarian 92.6% | OVCAR-5 ovarian 98.6% | OVCAR-4 ovarian 109% | SK-OV-3 ovarian 99.9% | OVCAR-3 ovarian 69% | NCI/ADR-RES ovarian 67.6% | T-47D breast 109% | BT-549 breast 121% | MDA-MB-435 melanoma 83.9% | SW-620 colon 69.5% | MCF7 breast 96.5% | HCT-116 colon 65.6% | HCC-2998 colon 80.3% | KM12 colon 83.8%
active: IGROV1 ovarian 6.06%
